From PubChem BioAssay AID493035 (The Scripps Research Institute Molecular Screening Center, 2011)
Screen size: about 2,000 compounds; about 45 (2%) were called active. What follows is part of a selection rich in actives, with near analogues and random picks from the rest. Unmarked numbers belong to inactive results.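 The calls were made as follows: active = inhibition above the mean of all tested compounds plus 3 SD (cut at about 49% in these data); inactive = the rest.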

Molecular target: Perilipin-5 (Homo sapiens) + 1-acylglycerol-3-phosphate O-acyltransferase ABHD5 (Homo sapiens) (UniProt Q00G26+Q8WTS1)
Sequence (Q00G26 whole entry, looked up): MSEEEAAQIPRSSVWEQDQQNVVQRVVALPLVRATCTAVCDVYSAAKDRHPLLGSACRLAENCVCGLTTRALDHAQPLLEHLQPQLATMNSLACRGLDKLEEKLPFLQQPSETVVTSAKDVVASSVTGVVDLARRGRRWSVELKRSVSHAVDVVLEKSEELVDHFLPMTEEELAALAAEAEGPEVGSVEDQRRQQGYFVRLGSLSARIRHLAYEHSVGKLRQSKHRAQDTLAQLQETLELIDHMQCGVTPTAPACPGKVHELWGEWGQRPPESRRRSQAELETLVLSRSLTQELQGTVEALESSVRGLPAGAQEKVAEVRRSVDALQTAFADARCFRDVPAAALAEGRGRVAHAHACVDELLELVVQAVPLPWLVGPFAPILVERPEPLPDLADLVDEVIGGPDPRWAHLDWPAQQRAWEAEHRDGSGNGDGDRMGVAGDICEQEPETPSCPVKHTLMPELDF
Sequence (Q8WTS1 whole entry, looked up): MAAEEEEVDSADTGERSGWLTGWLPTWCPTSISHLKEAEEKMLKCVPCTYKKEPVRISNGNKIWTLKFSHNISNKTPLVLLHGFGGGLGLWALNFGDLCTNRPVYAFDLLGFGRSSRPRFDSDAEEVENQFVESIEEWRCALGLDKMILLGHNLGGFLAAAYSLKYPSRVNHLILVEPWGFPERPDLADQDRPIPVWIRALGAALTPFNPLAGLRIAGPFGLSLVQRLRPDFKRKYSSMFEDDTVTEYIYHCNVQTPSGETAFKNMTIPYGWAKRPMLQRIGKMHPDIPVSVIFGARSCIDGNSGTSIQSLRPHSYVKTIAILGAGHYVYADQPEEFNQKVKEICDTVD
Test: ABHD5-PLIN5 interaction inhibitors, pilot screen, cell lysate, split luciferase complementation, luminescence, NIH validation set (AID 493035);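 also: 0% = DMSO only wells while the 100% control is not stated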
Settings: split G. princeps luciferase complementation, lysates, 4 h, at 7.9 µM, stronger effect = higher value

In the case of `O=C1C(=O)c2ccccc2-c2ccccc21`, the inhibition is reported as 69.8% (active).
In the case of `COP(=S)(OC)SCN1C(=O)c2ccccc2C1=O`, the inhibition is reported as 93.3% (active).
For `O=C1C=Cc2ccccc2C1=O`, the inhibition was 59.1% (active).
In the case of `Cc1cc2c(C(C)C)c(O)c(O)c(C=O)c2c(O)c1-c1c(C)cc2c(C(C)C)c(O)c(O)c(C=O)c2c1O`, the inhibition is reported as 50.7% (active).
In the case of `CCOc1ccc(N2C(=O)NC(=O)/C(=C\c3cc(OC)c(OC)cc3[N+](=O)[O-])C2=O)cc1`, the inhibition is reported as 66.2% (active).
`COc1cc(/C=C2\C(=O)NC(=O)N(c3ccccc3)C2=O)c([N+](=O)[O-])cc1OC` was tested, and the inhibition was 63.5% (active).
With `O=c1c2ccccc2[se]n1-c1ccccc1` the inhibition was 95.1% (active).

First: S=C1NCCN1
Second: C[N+]1(C)C2CCC1CC(OC(=O)C(CO)c1ccccc1)C2 (stereo not given)
The inhibition of the first is higher: -0.74% for the first, -3.97% for the second.

Going from `CC12CN3CC(C)(CN(C1)C31CCOCC1)C2=O` to `CC12CN3CC(c4ccccc4)(CN(C1)C31CCCCC1)C2=O`, the inhibition rises from -15.3% to -2.32%.

First: C[C@H]1CCC/C=C/C2C[C@H](O)CC2[C@H](O)/C=C/C(=O)O1 (stereo not given in full)
Second: C[C@]12CC[C@@H](O)C[C@@H]1CC[C@@H]1[C@@H]2CC[C@]2(C)C(=O)CC[C@@H]12
The inhibition of the first is lower: -14.2% for the first, -8.46% for the second.

First: CC[C@]12C=CCN3CCC4(c5cc(Br)c(OC)cc5N(C)C4[C@@](O)(C(=O)OC)[C@@H]1OC(C)=O)C32 (stereo not given in full)
Second: CCN1CC2(COC(=O)c3ccccc3N)CCC(OC)C34C5CC6C(OC)CC(O)(C5C6OC)C(O)(C(OC)C23)C14 (stereo not given)
The inhibition of the first is lower: -5.38% for the first, 0.04% for the second.

Going from `CCOC(=O)c1cc2c(cn1)[nH]c1ccccc12` to `COc1ccc(-c2nc3ccccc3c(=O)o2)cc1`, the inhibition rises from -11.3% to -1.16%.

Going from `COc1ccc2c(c1)CC1(CN2C)C(=O)NC(=O)N(CCc2ccccc2)C1=O` (stereo not given) to `CC(Cc1ccccc1)NCC(=O)Nc1cc(N(C)C)nc2ccccc12` (stereo not given), the inhibition falls from 3.64% to 2.7%.

Compared with `CC12CCC3C(CC=C4CC(O)CCC43C)C1C/C(=C\c1cccc(F)c1)C2=O` (stereo not given), `C[C@]12CC[C@@H](O)C[C@@H]1CC[C@@H]1[C@@H]2CC[C@]2(C)[C@@H](O)CC[C@@H]12` is lower in inhibition: -0.83% for the first, -3.26% for the second.

First: C[C@H]1CCCC(=O)CCCCCc2cc(O)cc(O)c2C(=O)O1
Second: CCOC(=O)C(C)Oc1cc(C)cc2oc(=O)c3c(c12)CCCC3 (stereo not given)
The inhibition of the first is lower: 6.49% for the first, 6.91% for the second.

Compared with `NCC1(c2ccc3c(c2)OCCO3)CCCC1`, `O=c1c2ccccc2nc(/C=C/c2ccc3c(c2)OCO3)n1-c1ccccc1` is higher in inhibition: -7.35% for the first, 2.37% for the second.

Compared with `Cc1ccc(/C=C2/C(=O)NC(=O)N(C)C2=O)cc1`, `Cc1ccc(-n2c(C)cc(/C=C3/C(=O)NC(=O)N(C)C3=O)c2C)cc1` is higher in inhibition: 7.85% for the first, 33.2% for the second.

Compared with `CC[C@@H](CO)NC(=O)[C@@H]1C=C2c3cccc4c3c(cn4C)C[C@H]2N(C)C1`, `COc1ccccc1CN1CCCCC1c1cccnc1` (stereo not given) is lower in inhibition: 1.19% for the first, -4.35% for the second.

First: Cc1ccsc1C(=O)C1CCCN(Cc2cc3ccccc3o2)C1 (stereo not given)
Second: Cc1nc2ccccc2c(=O)n1-c1ccc(C(=O)O)cc1
The inhibition of the first is lower: -2.51% for the first, 7.89% for the second.

Compared with `Clc1ccc(COC(Cn2ccnc2)c2ccc(Cl)cc2Cl)c(Cl)c1` (stereo not given), `CCN(CC)CCOC(=O)C(O)(c1ccccc1)c1ccccc1` is lower in inhibition: 4.9% for the first, 0.42% for the second.

First: COc1ccc(OC)c([C@@H](O)[C@H](C)NC(C)(C)C)c1
Second: C[N+](C)(C)Cc1ccccc1
The inhibition of the first is higher: 2.3% for the first, -2.04% for the second.
